Measured values taken from PubChem BioAssay (NCI).
About 83,000 compounds went through this panel and 20% of them were active in at least one assay; those are over-represented in the sample as a whole.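 Growth was measured after 48 h exposure to one concentration of compound in 96-well plates. Values under 10 count as active.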 A number with no mark means an inactive call. Activity calls are given as the source filed them.

Assays:
Assay in all cases: NCI-60 one-dose screen, 48 h (100 = growth as untreated, 0 = no growth, -100 = all killed)
Conditions in all cases: 10 µM
EKVX NSCLC = test system: EKVX NSCLC
SN12C renal = test system: SN12C renal
UO-31 renal = test system: UO-31 renal
TK-10 renal = test system: TK-10 renal
ACHN renal = test system: ACHN renal
CAKI-1 renal = test system: CAKI-1 renal
A498 renal = test system: A498 renal
CCRF-CEM leukemia = test system: CCRF-CEM leukemia
MOLT-4 leukemia = test system: MOLT-4 leukemia
SR leukemia = test system: SR leukemia
RPMI-8226 leukemia = test system: RPMI-8226 leukemia
OVCAR-8 ovarian = test system: OVCAR-8 ovarian
OVCAR-5 ovarian = test system: OVCAR-5 ovarian
OVCAR-4 ovarian = test system: OVCAR-4 ovarian
SK-OV-3 ovarian = test system: SK-OV-3 ovarian
IGROV1 ovarian = test system: IGROV1 ovarian
OVCAR-3 ovarian = test system: OVCAR-3 ovarian
HS 578T breast = test system: HS 578T breast
NCI/ADR-RES ovarian = test system: NCI/ADR-RES ovarian

| SMILES | growth (EKVX NSCLC) | growth (SN12C renal) | growth (UO-31 renal) | growth (TK-10 renal) | growth (ACHN renal) | growth (CAKI-1 renal) | growth (A498 renal) | growth (CCRF-CEM leukemia) | growth (MOLT-4 leukemia) | growth (SR leukemia) | growth (RPMI-8226 leukemia) | growth (OVCAR-8 ovarian) | growth (OVCAR-5 ovarian) | growth (OVCAR-4 ovarian) | growth (SK-OV-3 ovarian) | growth (IGROV1 ovarian) | growth (OVCAR-3 ovarian) | growth (HS 578T breast) | growth (NCI/ADR-RES ovarian) |
| --- | --- | --- | --- | --- | --- | --- | --- | --- | --- | --- | --- | --- | --- | --- | --- | --- | --- | --- | --- |
| Cc1ccccc1N1C(=O)c2cc(S(N)(=O)=O)c(Cl)cc2NC1C (centres undefined) | 111% | 108% | 82.8% | 104% | 108% | 103% | 108% | 103% | 84.9% | 87.1% | 106% | 108% | 108% | 111% | 128% | 111% | 109% | 111% | 103% |
| CCN1CC(CCN2CCOCC2)C(C(c2ccccc2)c2ccccc2)C1=O (centres undefined) | 97.8% | 98.4% | 85.5% | 114% | 107% | 91.5% | 79.5% | 96.4% | 100% | 94% | 113% | 99.9% | 110% | 113% | 115% | 127% |  |  | 98.8% |
| COc1cc2c3c(n(C4CCN(C)CC4)c(=O)c2cc1OC)-c1cc2c(cc1C3=O)OCO2 | 69.4% | 43.4% | 52.4% | 86.9% | 57.2% | 75.6% |  |  | 29.5% | 7.92% (active) |  | 19.4% | 138% | 84.9% | 48.7% | 66.9% | -72% (active) | 109% | 64% |
| CSc1ccc(-c2cc(-c3ccc(NC(=O)CCCN4CCCC4)cc3)nc(-c3ccc(NC(=O)CCCN4CCCC4)cc3)c2)cc1 |  | 77.8% | 84.9% | 73.8% | 86.1% |  | 74.2% |  | 4.93% (active) | 32.2% | 73.2% | 76.4% | 72.3% | 67.3% | 75.2% |  | 63.4% | 55% | 95.5% |
| COc1ccc(C(=O)CSc2nc(-c3cc(OC)ccc3OC)cc(-c3ccc(OC)cc3)c2C#N)cc1 | 89.1% | 97.6% | 86.4% | 103% | 97.4% | 96.3% |  |  | 96.9% | 90.1% |  | 105% | 85.8% | 98.1% | 87.1% | 102% | 97% | 103% | 45.1% |
| CC[N+](CC)=c1ccc2nc3c(cc(NCc4ccccc4)c4ccccc43)oc-2c1 | -96.7% (active) | -85.9% (active) |  | -10.6% (active) | -77.9% (active) | -70.8% (active) | 44.8% | 19% | 2.86% (active) | -9.48% (active) | -21.1% (active) | -27.2% (active) | -91.4% (active) | -93.1% (active) | -8.74% (active) | -94.5% (active) | -54.9% (active) | -20.4% (active) | -7.86% (active) |
| CN1CCN(c2cc3c(cc2F)c(=O)c(C(=O)O)cn3-c2ccc(F)cc2)CC1 | 108% |  | 68.7% | 103% | 95.1% | 94.7% | 86.8% | 102% | 84.2% | 96.4% | 101% | 96.8% | 106% | 102% | 109% | 103% | 102% | 99.6% | 90.1% |
| CC(C)c1ccc(C(C)C(=O)N(CC2=C(C(C)c3ccccn3)c3ccccc3C2)C(C)C)cc1 (centres undefined) | 13.6% |  | -12.2% (active) | 53.8% | 36.6% | 3.55% (active) | 49.1% | 30.4% |  | 24.2% | 14.6% | 46.6% | 64.7% | 30.2% |  |  | 29.7% | 47.4% | 24.2% |
| C[C@]12CC[C@@H]3c4ccc(O)cc4CC[C@H]3[C@@H]1CC[C@@H]2NS(=O)(=O)c1ccc(C(F)(F)F)cc1 |  | 42% | 13.6% |  | 26.9% |  | 61.3% |  | 11.7% | 18.9% | 34.8% | 57% | 90.5% | 49.1% | 86.6% | 30.5% | 35.4% | 72.7% | 53% |
